Source: PubChem BioAssay (NCI)
This is part of a sample that, as a whole, favours compounds with a hit. Of some 83,000 tested, about 20% had one in any assay.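 Percent growth is the endpoint: 0 to 100 indicates growth inhibition (40 means 60% inhibition), 0 means no net growth, and negative values indicate cell death.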 The source made the active and inactive calls. How the source made its calls: active means growth percent below 10; inactive means the rest.

Assays:
Test in all cases: NCI-60 one-dose screen, 48 h (100 = growth as untreated, 0 = no growth, -100 = all killed)
Settings in all cases: 10 µM unless noted
RPMI-8226 leukemia = test system: RPMI-8226 leukemia
OVCAR-8 ovarian = test system: OVCAR-8 ovarian
OVCAR-5 ovarian = test system: OVCAR-5 ovarian
OVCAR-4 ovarian = test system: OVCAR-4 ovarian
SK-OV-3 ovarian = test system: SK-OV-3 ovarian
IGROV1 ovarian = test system: IGROV1 ovarian
OVCAR-3 ovarian = test system: OVCAR-3 ovarian
HS 578T breast = test system: HS 578T breast
NCI/ADR-RES ovarian = test system: NCI/ADR-RES ovarian
T-47D breast = test system: T-47D breast
MDA-MB-435 melanoma = test system: MDA-MB-435 melanoma
SW-620 colon = test system: SW-620 colon
MCF7 breast = test system: MCF7 breast
HCT-116 colon = test system: HCT-116 colon
KM12 colon = test system: KM12 colon
MDA-MB-468 breast = test system: MDA-MB-468 breast
HCC-2998 colon = test system: HCC-2998 colon
BT-549 breast = test system: BT-549 breast

Measured: growth

COc1ccc(C(=O)/C=C/c2cc3c(cc2Br)OCO3)cc1S(N)(=O)=O
inactive: OVCAR-4 ovarian 28% | SK-OV-3 ovarian 69% | HS 578T breast 30.3% | NCI/ADR-RES ovarian 13.8% | MDA-MB-468 breast 23.8%
active: RPMI-8226 leukemia -13.6% | OVCAR-8 ovarian -21% | OVCAR-5 ovarian -7.93% | IGROV1 ovarian 3.7% | OVCAR-3 ovarian -57.5% | T-47D breast -34.1% | MDA-MB-435 melanoma 5.61% | SW-620 colon -42.7% | MCF7 breast -1.63% | HCT-116 colon -98% | KM12 colon -57.9%

CC(=O)N1CCN(Cc2ccc3c(NNC(=O)c4cnccn4)nc4cc(F)ccc4n23)CC1
active: NCI/ADR-RES ovarian 7.69% | MDA-MB-468 breast 6.88%
inactive: RPMI-8226 leukemia 25.7% | OVCAR-8 ovarian 17.2% | OVCAR-5 ovarian 50.1% | OVCAR-4 ovarian 32.6% | IGROV1 ovarian 28.2% | OVCAR-3 ovarian 56.7% | HS 578T breast 56.3% | T-47D breast 16.4% | MDA-MB-435 melanoma 37.4% | SW-620 colon 38.8% | MCF7 breast 16.4% | HCT-116 colon 19.5% | HCC-2998 colon 61.3% | KM12 colon 32.6%

COc1ccc(C(=O)/C=C/c2ccc(Cl)c(Cl)c2)cc1S(N)(=O)=O
inactive: OVCAR-5 ovarian 10.7% | OVCAR-4 ovarian 34.6% | IGROV1 ovarian 11.1% | HS 578T breast 86.9% | NCI/ADR-RES ovarian 14.8%
active: RPMI-8226 leukemia -6.75% | OVCAR-8 ovarian -45.3% | OVCAR-3 ovarian -23.5% | T-47D breast -54.7% | MDA-MB-435 melanoma 2.27% | SW-620 colon -48.8% | MCF7 breast -48.7% | HCT-116 colon -96.2% | HCC-2998 colon -74.1% | KM12 colon -46.7% | MDA-MB-468 breast -19.4%

COc1cc(OC)cc(-c2cc3ccc(N(C)C)cc3c(=O)[nH]2)c1
inactive: RPMI-8226 leukemia 29.2% | OVCAR-5 ovarian 45.5% | OVCAR-4 ovarian 72.6% | SK-OV-3 ovarian 40.2% | IGROV1 ovarian 29.3% | HS 578T breast 47.3% | T-47D breast 82% | SW-620 colon 33.8% | MCF7 breast 22.5% | HCC-2998 colon 40.7% | KM12 colon 16.7% | MDA-MB-468 breast 40.2%
active: OVCAR-8 ovarian 5.26% | OVCAR-3 ovarian 4% | NCI/ADR-RES ovarian 0.753% | MDA-MB-435 melanoma 5.03% | HCT-116 colon 8.72%

O=C(NNc1nc2cc(F)ccc2n2c(CN3CC4CNCC4C3)ccc12)c1ccncn1 (centres undefined)
active: MDA-MB-468 breast -3.86%
inactive: RPMI-8226 leukemia 21.6% | OVCAR-8 ovarian 13% | OVCAR-5 ovarian 34.8% | OVCAR-4 ovarian 28.6% | SK-OV-3 ovarian 31.5% | IGROV1 ovarian 22.1% | OVCAR-3 ovarian 43.1% | HS 578T breast 45.3% | NCI/ADR-RES ovarian 59.8% | T-47D breast 12.4% | MDA-MB-435 melanoma 32.1% | SW-620 colon 31.3% | MCF7 breast 14.7% | HCT-116 colon 14.7% | HCC-2998 colon 56.7% | KM12 colon 27.9%

CC(=O)Oc1ccc(/C=C/C(=O)N[C@@H](Cc2ccccc2)C(O)C(=O)NCc2ccccc2)cc1OC(C)=O (some centres undefined)
inactive: RPMI-8226 leukemia 69.8% | OVCAR-8 ovarian 75.9% | OVCAR-5 ovarian 113% | OVCAR-4 ovarian 77.3% | SK-OV-3 ovarian 91.5% | IGROV1 ovarian 62.5% | OVCAR-3 ovarian 84.7% | NCI/ADR-RES ovarian 104% | T-47D breast 90.9% | BT-549 breast 81.6% | MDA-MB-435 melanoma 71.7% | SW-620 colon 93.2% | MCF7 breast 81.9% | HCT-116 colon 78.4% | HCC-2998 colon 96.3% | KM12 colon 86.3% | MDA-MB-468 breast 78.1%

NS(=O)(=O)c1ccc(-n2cc(-c3cccc(NC(=O)c4ccc(Cl)c(C(F)(F)F)c4)c3)nn2)cc1
inactive: RPMI-8226 leukemia 46.3% | OVCAR-5 ovarian 28.6% | OVCAR-4 ovarian 44.7% | SK-OV-3 ovarian 55.7% | IGROV1 ovarian 58.6% | HS 578T breast 32.1% | NCI/ADR-RES ovarian 78.2% | MDA-MB-435 melanoma 47.2% | SW-620 colon 42% | HCT-116 colon 26.2% | HCC-2998 colon 41.8%
active: OVCAR-8 ovarian -60.8% | OVCAR-3 ovarian -4.74% | T-47D breast -11.1% | MCF7 breast 1.38% | KM12 colon 5.73% | MDA-MB-468 breast -0.759%

O=C(NNc1nc2cc(F)ccc2n2c(C(=O)N3CCN(C4CC4)CC3)ccc12)c1ncccn1
inactive: RPMI-8226 leukemia 25.1% | OVCAR-8 ovarian 22.1% | OVCAR-5 ovarian 38.4% | OVCAR-4 ovarian 29.5% | SK-OV-3 ovarian 22.1% | IGROV1 ovarian 30.4% | OVCAR-3 ovarian 57.7% | HS 578T breast 66.5% | NCI/ADR-RES ovarian 16.6% | T-47D breast 27.3% | MDA-MB-435 melanoma 41.2% | SW-620 colon 34.6% | MCF7 breast 15.3% | HCT-116 colon 20.5% | HCC-2998 colon 63.8% | KM12 colon 35.7% | MDA-MB-468 breast 14.1%

Nc1n[nH]c2cccc(C#Cc3cccc(NC(=O)c4cccc(Cl)c4)c3)c12
inactive: RPMI-8226 leukemia 29.9% | OVCAR-8 ovarian 21.4% | OVCAR-4 ovarian 39.9% | SK-OV-3 ovarian 15.7% | IGROV1 ovarian 21.6% | OVCAR-3 ovarian 43.3% | HS 578T breast 43.2% | NCI/ADR-RES ovarian 25.6% | MDA-MB-435 melanoma 22.7% | SW-620 colon 42.1% | MCF7 breast 15.9% | HCT-116 colon 12.3% | HCC-2998 colon 30.4% | KM12 colon 20.2% | MDA-MB-468 breast 46%
active: T-47D breast 7.26%
